D1 ag – human D1 receptor agonism; P21728; HEK293 T-REx D1 cells, calcium flux, agonist mode; activation, % at 2 µM; 360,000 compounds, 1% hits; in the data active means activation above about 30%
Target sequence (P21728 whole entry, looked up): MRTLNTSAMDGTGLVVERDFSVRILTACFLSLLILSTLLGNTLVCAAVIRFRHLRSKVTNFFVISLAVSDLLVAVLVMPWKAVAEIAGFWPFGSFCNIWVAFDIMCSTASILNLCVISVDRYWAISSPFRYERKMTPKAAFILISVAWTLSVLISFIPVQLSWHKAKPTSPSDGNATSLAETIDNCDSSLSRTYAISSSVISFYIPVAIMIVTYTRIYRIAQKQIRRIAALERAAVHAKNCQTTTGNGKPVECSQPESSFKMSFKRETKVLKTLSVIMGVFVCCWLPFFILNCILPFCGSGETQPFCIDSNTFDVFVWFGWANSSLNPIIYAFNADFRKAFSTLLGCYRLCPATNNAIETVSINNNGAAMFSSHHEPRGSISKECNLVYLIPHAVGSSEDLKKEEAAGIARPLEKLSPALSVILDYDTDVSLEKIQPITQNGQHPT
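Inducible HEK293 T-REx D1 cells, force-coupled to calcium signalling, were plated at 4000 cells/well with tetracycline and held overnight at 30 C. After no-wash calcium dye loading, compound-evoked calcium rise over 180 s flagged agonists.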
D1 PAM – enhances dopamine response at the human D1 receptor; HEK293 TREx D1 cells, calcium flux, dopamine EC20 potentiation; 360,000 compounds, 0.036% hits; P21728; AID 504651; potentiation, % at 10 µM; in the data active means potentiation above about 30%
D3 antag – antagonists of human D3 dopamine receptor | P35462 | D3R cells, DiscoveRx beta-arrestin luminescence, antagonist mode; active compounds read low | max response, negative = inhibition, % | 360,000 compounds, 2.5% hits | AID 652054; in the data active means max response below about -50%; inconclusive means no clear call, values can overlap the other calls
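Cells expressing the human receptor were seeded at 1500 cells/well, incubated overnight at 37 degrees C in 5% CO2, then exposed to library compounds with dopamine controls for 90 minutes at 37 degrees C before luminescent detection.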
D1 antagonist – human D1 dopamine receptor antagonism | P21728 | HEK293 TREx D1 cells, calcium flux, dopamine EC80; active compounds read low | activity change, negative = inhibition, % at 10 µM | 360,000 compounds, 3.2% hits; in the data active means activity change below about -30%
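Inducible Hek293 Trex D1 cells (tetracycline, overnight, 30 C). Calcium dye 30–90 min RT. Antagonist mode: EC80 dopamine added after 180 s compound read.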
DRD3 agonist – D3 dopamine receptor (human) agonism; P35462; max activation, %; 410,000 compounds, 0.58% hits; D3R DiscoveRx beta-arrestin cells, luminescence, 90 min; in the data active means max activation above about 30%
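Cells at 1500/well, incubated overnight, then treated with pinned compounds (dopamine as control) for 90 min at 37 degrees C. DiscoveRx reagent added for 30 - 60 minutes at room temperature; luminescence read.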
Each line names hits and unclear results; the compound was inactive in the other large screens; ! = a repeat was not active. Compounds with a hit are over-represented: about 6% of the library has one in this group of screens.

CC(C)C1C(=O)N(Cc2cn(Cc3ccco3)nn2)CCS(=O)(=O)N1Cc1ccc(-c2ccc(Cl)c(Cl)c2)cc1 (stereo not given)	none (no result: D1 ag, D1 PAM, D1 antagonist)
CC[n+]1ccc(/C=C/c2c[nH]c3ccccc23)cc1	D1 ag 64
COc1ccc(Br)cc1S(=O)(=O)NCCCN1CCOCC1	D3 antag -90
CC(C)(C)Cc1c(-c2ccc(Cl)cc2)nc2c(Cl)cc(C(F)(F)F)cn12	DRD3 agonist 37 (no result: D1 ag, D1 PAM, D1 antagonist)
CCCc1cc(=O)n2[nH]c(NCc3cccs3)nc2n1	D1 antagonist -37
CN1CCN(c2nc(C#N)cc(-c3ccccc3)n2)CC1	D3 antag -74
C=CCNC(=S)N1CCC(C(=O)c2ccc(F)cc2)CC1	none
COc1ccc(C(=O)CCC(=O)N2CCN(c3cccc(Cl)c3)CC2)cc1	D1 antagonist -32.9
O=C(O)c1ccc(Cn2c(SCc3cc(=O)n4cc(Br)ccc4n3)nc3ccsc3c2=O)cc1	D1 antagonist -31 (no result: D3 antag, DRD3 agonist)
O=S(=O)(Nc1cccc2cccnc12)c1ccccc1Br	none (no result: D3 antag, DRD3 agonist)
O=C(O)c1nn(Cc2nc3ccccc3o2)c(=O)c2ccccc12	D1 antagonist -77 (no result: D1 PAM)
COc1ccc(CCNC(=O)C(=O)NCC2OCCN2S(=O)(=O)c2ccc3c(c2)OCCO3)cc1OC (stereo not given)	D1 antagonist -74.8
Cc1ccc(C)n1Cc1ccccc1Cl	none (no result: D1 antagonist)
CSc1ccc(CN(C)C(=O)c2cc(S(=O)(=O)NCc3ccccc3)ccc2C)cc1	none
O=C(N/N=C/c1cc([N+](=O)[O-])ccc1O)C(O)(c1ccccc1)c1ccccc1	D3 antag -55
CC(C)C(=O)Nc1nnc(SCC(=O)Nc2ccc3c(c2)OCO3)s1	D1 antagonist -41
Cc1c(C(=O)Nc2nnc(C(F)(F)F)s2)oc2ccccc12	D1 antagonist -37.9
N#CC1=C(SCC(=O)c2ccccc2)NC2=C(C(=O)CCC2)C1c1ccco1 (stereo not given)	D3 antag inconclusive, D1 antagonist -44
O=C1c2ccccc2C(c2nnnn2-c2ccc3c(c2)OCCO3)N1Cc1ccc(F)cc1 (stereo not given)	none (no result: D1 ag, D1 PAM, D1 antagonist)
CCOc1ccc(-n2nnnc2SCC(=O)NNC(=O)c2ccco2)cc1	D1 antagonist -38
COc1ccc(NC(=O)C2CCCN(S(=O)(=O)c3ccc(F)cc3)C2)cc1 (stereo not given)	none (no result: D3 antag)
COc1ccc(C(CNC(=O)COc2cc(C)c(Cl)c(C)c2)N2CCCCC2)cc1 (stereo not given)	D3 antag -92
COc1ccc(CN2C(=O)C(C)Nc3ncnc(N4CCN(c5ccccc5)CC4)c32)cc1 (stereo not given)	D3 antag -70 (no result: D1 ag, D1 PAM, D1 antagonist)
CC1CCCCN1S(=O)(=O)c1ccc(C(=O)Nc2nnc(-c3ccccc3Cl)o2)cc1 (stereo not given)	D3 antag -71
CCN(CC)CCOC(=O)c1ccc(NC(=O)CCNC(=O)Cn2ccc3ccccc3c2=O)cc1	D3 antag -64
COc1ccc(NC(=O)c2cc3ccccc3cc2O)cc1	D3 antag -61
Cc1cc(NC(=O)CCNS(=O)(=O)c2cccc3nsnc23)ccc1Br	none (no result: D3 antag)
CCC(=O)N1c2ccc(S(=O)(=O)CCC(=O)N3CCN(c4ccc(F)cc4)CC3)cc2CC1C (stereo not given)	none (no result: D3 antag)
NCC12CC3CC(C1)CC(c1ccc(Cl)cc1)(C3)C2	D1 ag 38.5
COc1ccc(CNCCC(c2ccccc2)c2ccc3c(c2)OCO3)cc1 (stereo not given)	D1 ag 132.8, D3 antag -73.6
Cc1nn(CCOc2cccc(Cl)c2)c(C)c1[N+](=O)[O-]	D3 antag -64
CN(CC(=O)NCc1ccccc1)S(=O)(=O)c1ccc2c(c1)CCC(=O)N2	none
CC(C)Nc1ncnc2c1ncn2[C@H]1CN(Cc2ccc(F)cc2)C[C@@H](CO)O1	none (no result: D1 ag, D1 PAM, D1 antagonist)
CC(=O)N1c2ccc(S(=O)(=O)NCCC(=O)NC3CCCC(C)C3C)cc2CC1C (stereo not given)	D1 antagonist -39
CCc1nc(C)c(-c2ccccc2)c(=O)[nH]1	D3 antag -94
O=C(O)Cc1cc(C(=O)Nc2ccc(Br)cc2)sc1-c1ccccc1	none (no result: D3 antag, DRD3 agonist)
CCc1nc2c(OCCC3CCCCC3)cccn2c1N(C=O)Cc1ccc(OC)cc1	D3 antag -76.7 (no result: D1 ag, D1 PAM, D1 antagonist)
O=C(Nc1ccc(F)cc1)N1CCN(CCc2ccccc2)CC1	none (no result: D1 antagonist)
COc1ccc(NC(=O)c2c(NCc3cccc(OC)c3)sc3c2CCC3)cc1	none (no result: D3 antag)
CC(C)(/C=N/O)N(O)C=C1C=CC(=O)C=C1	none
COc1cc(C(CCN2CCCCC2)c2c(OC)cc(OC)c3c(-c4ccccc4)cc(=O)oc23)cc(OC)c1OC (stereo not given)	none
COc1ccc(-c2ccc3c(N)c(C(=O)Nc4cccc(C)c4)sc3n2)cc1	none (no result: D3 antag)
COC(=O)c1ccccc1NC(=O)CN1CCC(n2nnc3cc(F)ccc32)CC1	none
O=C(Cn1cc(CN(Cc2ccccc2)Cc2ccccc2)nn1)Nc1cc(C(F)(F)F)ccc1Cl	none (no result: D3 antag, DRD3 agonist)
O=C(CCCCCN1C(=O)CCC1=O)Nc1ncn[nH]1	D3 antag -53
COc1ccc(S(=O)(=O)N2CCN(C3CCCCCCC3)CC2)cc1	D1 antagonist -68.2!
CC(=O)c1cc(C(=O)Nc2cc(C)cc(C)c2)c2ccccn12	none (no result: D3 antag)
N#Cc1cccc(NC(=O)c2cncn2-c2ccccc2)c1	none
CC1=NN(c2ccc([N+](=O)[O-])cc2)C(=O)/C1=C\N(C)C	D3 antag -57.4
COc1ccccc1NS(=O)(=O)c1cc(NC(=O)C(C)(C)C)ccc1N1CCOCC1	none
Cc1ccc(-n2c(C)cc(/C=N/Nc3ccc([N+](=O)[O-])cn3)c2C)cc1	D1 antagonist -45.9
NC(N)=Nc1cc2ccccc2c2ccccc12	D1 antagonist -69.9 (no result: D3 antag, DRD3 agonist)
O=[N+]([O-])c1ccc(Nc2c3ccccc3nc3ccccc23)cc1	none
NC(N)=NCC1COC2(CCCCC2)O1 (stereo not given)	none (no result: D1 ag, D1 PAM, D3 antag, D1 antagonist)
Cc1ccc(C(=O)N2CCN(Cc3ccc4c(c3)OCO4)CC2)cc1[N+](=O)[O-]	none
O=C(COc1ccc(F)cc1)NC1CC(=O)N(c2ccc3c(c2)OCCO3)C1 (stereo not given)	none (no result: D3 antag, D1 antagonist)
COC(=O)Cn1c(O)c(N=NC(=O)c2ccc3c(c2)OCO3)c2ccccc21	D1 antagonist -35
O=C(c1ccc(F)cc1)c1cn(Cc2ccccc2F)c2cc3c(cc2c1=O)OCCO3	none (no result: D3 antag)

Source: PubChem
